A short description of the first assay: A549 cell viability effects, profiling panel, calcein-AM fluorescence, 48 h, basal (AID 1162). As to conditions: higher = more signal.
In the case of `COC(=O)[C@@]1(Cc2ccccc2N=[N+]=[N-])N=C(c2ccc(OCCCO)cc2)O[C@H]1c1ccccc1`, the z-score was -2.99. For the compound `C=C(COC)/C(=C/C[C@@H](OC(=O)c1ccncc1)c1cccc(OCCO)c1)c1cc(C(=O)OC)ccc1OC`, the z-score was -0.637. On to `COCCCNC(=O)[C@]1(Cc2ccccc2)N=C(c2ccc(OCCCO)cc2)O[C@@H]1c1ccccc1N=[N+]=[N-]`, for which the z-score was -1.8. `Cc1ccccc1C(O)C1C=CC2C(=O)N(C)C(=O)C2N1Nc1ccc([N+](=O)[O-])cc1[N+](=O)[O-]` (stereo unspecified): the z-score is 0.544. As for `CCCCCCCCCCC(O)C1C=CC2C(=O)NC(=O)C2N1Nc1ccccn1` (stereo unspecified), the z-score is -3.22.

Take `Cc1ccc(S[C@]2(C(=O)O)CC(=O)N(C3CCCCC3)[C@@H]2c2ccc(CO)cc2)cc1`: the z-score was -0.0959. Same read-out and setting: for `CC(C)c1ccc(NN2C(C(O)c3ccccn3)C=CC3C(=O)N(c4ccccc4)C(=O)C32)cc1` (stereo unspecified) the value was -0.381; for `COc1ccc(C(=O)Nc2ccc(CN3C(=O)[C@@]4(O[C@@H](CC(=O)N5Cc6ccccc6C[C@H]5CO)[C@H]([Si](C)(C)c5ccc(OC)cc5)[C@H]4C)c4ccccc43)cc2)cc1`, -0.0018. With `CCOC(=O)C[C@H]1[C@H](OC(=O)c2cc3ccccc3oc2=O)[C@@H](NC(=O)c2ccc3ccccc3n2)c2cc(OCCCO)ccc2N1C(=O)c1ccc2ccccc2n1`, the z-score was 0.513.

Consider `COC(=O)[C@]1(Cc2ccccc2CN=[N+]=[N-])N=C(c2ccc(OCCCO)cc2)O[C@@H]1c1ccccc1`, for which the z-score is -3.05. For the compound `COC(=O)[C@@]1(Cc2ccccc2)[C@H]2c3cc(C(=O)N4CCCC4)n(Cc4ccccc4)c3C[C@H]2CN1C(=O)c1ccccc1`, the z-score was -1.39. Take `O=C1c2ccccc2C(=O)C2CC([C@H]3Oc4ccccc4S(=O)(=O)N4CCC[C@@H]34)=CCC12` (stereo partly specified): the z-score is 0.242. On to `CCOC(=O)C1=CC[C@@H](c2cccc(Br)c2)N(S(=O)(=O)c2ccc(C)cc2)[C@H]1c1ccc([N+](=O)[O-])cc1`, for which the z-score is -0.699. For `C#CCOC(=O)N[C@H](C=CCCCC)c1ccccc1`, the z-score was -1.18. Consider `COCCOC(=O)N1C(=O)[C@@]2(c3ccccc31)[C@H](c1ccccc1OCCO)N1[C@H](c3ccccc3)[C@H](c3ccccc3)OC(=O)[C@H]1[C@@H]2C(=O)N1CCc2cc(OC)c(OC)cc2C1`, for which the z-score was -0.322. As for `CN1C(=O)C2C=CC(C(O)c3cccc4ccccc34)N(NC(=O)OC(C)(C)C)C2C1=O` (stereo unspecified), the z-score is -0.927. Take `CN(C)C(=O)[C@@]1(Cc2ccccc2N=[N+]=[N-])N=C(c2ccc(OCCCO)cc2)O[C@H]1c1ccccc1N=[N+]=[N-]`: the z-score was -0.0639. Take `[N-]=[N+]=Nc1ccccc1[C@@H]1OC(c2ccc(OCCCO)cc2)=N[C@]1(CCS(=O)(=O)c1ccccc1)C(=O)NCc1ccccc1`: the z-score is 0.282. Turning to `CC(C)C(CO)N1C(=O)[C@@H]2[C@H]3C(=O)OCC=C[C@H]3OC23C=CCN(CCN2CCOCC2)C(=O)[C@@H]13` (stereo partly specified), the z-score was -0.334. On the same count and under the same terms, under `CN(C)C(=O)[C@@]1(CCC(=O)OC(C)(C)C)N=C(c2ccc(OCCCO)cc2)O[C@H]1c1ccccc1N=[N+]=[N-]` stands 0.186; under `C=CCNC(=O)[C@H]1[C@@H]2C(=O)O[C@@H](c3ccccc3)[C@@H](c3ccccc3)N2[C@@H](c2ccc(O)cc2)[C@]12C(=O)N(C(=O)OCCOC)c1ccc(C#CC3(O)CCCCCC3)cc12`, 0.904; under `CCOC(=O)C1=CC[C@@H](c2ccc(N(CC)CC)cc2)N(S(=O)(=O)c2ccc(C)cc2)[C@H]1c1ccc([N+](=O)[O-])cc1`, -0.112. On to `CCCNC(=O)[C@@]1(Sc2ccc(C)cc2)CC(=O)N(Cc2ccccc2)[C@@H]1c1ccc(CO)cc1I`, for which the z-score was -0.422. Turning to `C[N+](C)(C)CCCCCCNC(=O)[C@H]1C[C@H]2C(=O)N3CCC[C@H]3C(=O)N2[C@H]1c1cccc(OCCO)c1`, the z-score was -0.538. As to `O=C(O)[C@]1(CCS(=O)(=O)c2ccccc2)N=C(c2ccc(OCCCO)cc2)O[C@@H]1c1ccccc1`, the z-score was 0.195.

A further assay in a line: adipocyte viability effects, profiling panel, cell-based, 3T3-L1 adipocytes, calcein-AM fluorescence, 48 h, basal (AID 1163). As to conditions: 3T3-L1 adipocytes viability, higher = more signal.
Turning to `CCOc1cc(C(O)C2C=CC3C(=O)NC(=O)C3N2Nc2ccccn2)ccc1O` (stereo unspecified), the z-score was -1.5. Still for that read-out and setting: for `Cc1cc(C)c(C(O)C2C=CC3C(=O)N(c4ccccc4)C(=O)C3N2Nc2ccccc2)c(C)c1` (stereo unspecified) the value was -1.35.

With `CCCC=C(CCC)[C@@H](NS(=O)(=O)c1ccccc1)c1ccc(C(F)(F)F)cc1`, the z-score is -0.287. With `COCCCNC(=O)[C@@]1(Cc2ccccc2)COC(c2ccc(OCCCO)cc2)=N1`, the z-score was -0.598. `C[C@@]1([C@@H](NC(=O)c2cccs2)c2ccc(-c3ccccc3)cc2)C[C@H]1C1CCCCC1`: the z-score was 0.437.

Regarding `COc1ccc(C#Cc2ccc3c(c2)[C@]2(C(=O)N3)[C@H](c3ccc(OCCO)cc3)N3[C@H](c4ccccc4)[C@H](c4ccccc4)OC(=O)[C@H]3[C@@H]2C(=O)N2CCN(c3ncccn3)CC2)cc1`, the z-score is 1.15.

As to `CC(C)C[C@@H]1NC(=O)[C@@H]2C[C@H](C(=O)NCc3ccc(F)cc3)[C@H](c3ccc(O)cc3)N2C1=O`, the z-score is 0.305. In the case of `CCCN1C(=O)[C@@H]2Cc3c([nH]c4ccccc34)[C@@H](c3cccc(O)c3)N2C1=O`, the z-score was 0.407. Take `COC(=O)[C@@]1(Cc2ccc(OC)cc2)[C@H]2c3cc(C(=O)N4CCCC4)n(CCc4ccc(O)c(OC)c4)c3C[C@H]2CN1C(=O)c1ccccc1`: the z-score is 0.0048. Turning to `C=CC[C@]1(C(=O)NCC(O)CO)N=C(c2ccc(OCCCO)cc2)O[C@H]1c1ccccc1N=[N+]=[N-]` (stereo partly specified), the z-score is 0.864. For `COc1ccc([Si](C)(C)[C@@H]2[C@@H](CCO)O[C@]3(C(=O)N(Cc4ccc(N5C(=O)c6ccccc6Oc6ccccc65)cc4)c4ccccc43)[C@H]2C)cc1`, the z-score is -0.703. For the compound `COC(=O)[C@@]1(Cc2ccccc2N=[N+]=[N-])N=C(c2ccc(OCCCO)cc2)O[C@H]1c1ccccc1`, the z-score was -0.421. With `C=C(COC)/C(=C/C[C@@H](OC(=O)c1ccncc1)c1cccc(OCCO)c1)c1cc(C(=O)OC)ccc1OC`, the z-score is -0.628. On the same count and under the same terms, for `COCCCNC(=O)[C@]1(Cc2ccccc2)N=C(c2ccc(OCCCO)cc2)O[C@@H]1c1ccccc1N=[N+]=[N-]` the value was 1.77. Same read-out and setting: for `Cc1ccccc1C(O)C1C=CC2C(=O)N(C)C(=O)C2N1Nc1ccc([N+](=O)[O-])cc1[N+](=O)[O-]` (stereo unspecified) the value was -0.729; for `CCCCCCCCCCC(O)C1C=CC2C(=O)NC(=O)C2N1Nc1ccccn1` (stereo unspecified), -0.964. Still for that read-out and setting: under `Cc1ccc(S[C@]2(C(=O)O)CC(=O)N(C3CCCCC3)[C@@H]2c2ccc(CO)cc2)cc1` stands -0.753; under `CC(C)c1ccc(NN2C(C(O)c3ccccn3)C=CC3C(=O)N(c4ccccc4)C(=O)C32)cc1` (stereo unspecified), -0.696; under `COc1ccc(C(=O)Nc2ccc(CN3C(=O)[C@@]4(O[C@@H](CC(=O)N5Cc6ccccc6C[C@H]5CO)[C@H]([Si](C)(C)c5ccc(OC)cc5)[C@H]4C)c4ccccc43)cc2)cc1`, 0.844.

Take `CCOC(=O)C[C@H]1[C@H](OC(=O)c2cc3ccccc3oc2=O)[C@@H](NC(=O)c2ccc3ccccc3n2)c2cc(OCCCO)ccc2N1C(=O)c1ccc2ccccc2n1`: the z-score is 1.27. Still for that read-out and setting: for `COC(=O)[C@]1(Cc2ccccc2CN=[N+]=[N-])N=C(c2ccc(OCCCO)cc2)O[C@@H]1c1ccccc1` the value was 0.371; for `COC(=O)[C@@]1(Cc2ccccc2)[C@H]2c3cc(C(=O)N4CCCC4)n(Cc4ccccc4)c3C[C@H]2CN1C(=O)c1ccccc1`, 0.988.

For the compound `O=C1c2ccccc2C(=O)C2CC([C@H]3Oc4ccccc4S(=O)(=O)N4CCC[C@@H]34)=CCC12` (stereo partly specified), the z-score was 0.703.

With `CCOC(=O)C1=CC[C@@H](c2cccc(Br)c2)N(S(=O)(=O)c2ccc(C)cc2)[C@H]1c1ccc([N+](=O)[O-])cc1`, the z-score is -0.349. As for `C#CCOC(=O)N[C@H](C=CCCCC)c1ccccc1`, the z-score is -0.115. On the same count and under the same terms, under `COCCOC(=O)N1C(=O)[C@@]2(c3ccccc31)[C@H](c1ccccc1OCCO)N1[C@H](c3ccccc3)[C@H](c3ccccc3)OC(=O)[C@H]1[C@@H]2C(=O)N1CCc2cc(OC)c(OC)cc2C1` stands 1.09; under `CN1C(=O)C2C=CC(C(O)c3cccc4ccccc34)N(NC(=O)OC(C)(C)C)C2C1=O` (stereo unspecified), -0.0679; under `CN(C)C(=O)[C@@]1(Cc2ccccc2N=[N+]=[N-])N=C(c2ccc(OCCCO)cc2)O[C@H]1c1ccccc1N=[N+]=[N-]`, 1.45. As to `[N-]=[N+]=Nc1ccccc1[C@@H]1OC(c2ccc(OCCCO)cc2)=N[C@]1(CCS(=O)(=O)c1ccccc1)C(=O)NCc1ccccc1`, the z-score is 0.803. As to `CC(C)C(CO)N1C(=O)[C@@H]2[C@H]3C(=O)OCC=C[C@H]3OC23C=CCN(CCN2CCOCC2)C(=O)[C@@H]13` (stereo partly specified), the z-score is -0.347. With `CN(C)C(=O)[C@@]1(CCC(=O)OC(C)(C)C)N=C(c2ccc(OCCCO)cc2)O[C@H]1c1ccccc1N=[N+]=[N-]`, the z-score is 0.727. As to `C=CCNC(=O)[C@H]1[C@@H]2C(=O)O[C@@H](c3ccccc3)[C@@H](c3ccccc3)N2[C@@H](c2ccc(O)cc2)[C@]12C(=O)N(C(=O)OCCOC)c1ccc(C#CC3(O)CCCCCC3)cc12`, the z-score is 0.76. For the compound `CCOC(=O)C1=CC[C@@H](c2ccc(N(CC)CC)cc2)N(S(=O)(=O)c2ccc(C)cc2)[C@H]1c1ccc([N+](=O)[O-])cc1`, the z-score is -1.19.

For the compound `CCCNC(=O)[C@@]1(Sc2ccc(C)cc2)CC(=O)N(Cc2ccccc2)[C@@H]1c1ccc(CO)cc1I`, the z-score is -0.525. As to `C[N+](C)(C)CCCCCCNC(=O)[C@H]1C[C@H]2C(=O)N3CCC[C@H]3C(=O)N2[C@H]1c1cccc(OCCO)c1`, the z-score was -1.25. In the case of `O=C(O)[C@]1(CCS(=O)(=O)c2ccccc2)N=C(c2ccc(OCCCO)cc2)O[C@@H]1c1ccccc1`, the z-score was 0.103.

Values taken from PubChem BioAssay.
Also: test concentration not given here.
